The subject of one test is Staphylococcus aureus. The conditions noted are these: Concentration 32 ug.mL-1, ASSAY_TEST Inhibition of Bacterial Growth, detection method Absorption (OD600), MEDIA CAMHB, plate type 384well, NBS, CORNING #3640, time 18 hr.
For another test, the system named is Escherichia coli. The following applies: Concentration 32 ug.mL-1, ASSAY_TEST Inhibition of Bacterial Growth, detection method Absorption (OD600), MEDIA CAMHB, plate type 384well, NBS, CORNING #3640, time 18 hr.

Several values for one entry are separate records, joined by “and”; a condition that tells them apart may be missing. Equal entries are not always repeated. Results with a measured potency or affinity are listed apart.

As to `Nc1c2c(nc3c1C(c1ccc([N+](=O)[O-])cc1)c1c(ccc4ccccc14)O3)CCCC2` (stereo unspecified), the Inhibition is given as 18.24% with Staphylococcus aureus and 7.89% with Escherichia coli.

`COc1nc(N)c(C#N)c(-c2ccccc2)c1C#N`: the Inhibition in the test on Staphylococcus aureus was 26.81%; in the test with Escherichia coli, -3.07%.

As to `O=C(N/N=C/Cc1ccccc1)c1cc2ccccc2[nH]1`, the Inhibition with Staphylococcus aureus came to 10.17%; in the test on Escherichia coli, 9.88%.

With `Cc1ccc(-c2c(C#N)c(N)nc3c2S(=O)(=O)OC3(C)C)cc1`, the Inhibition in the test on Staphylococcus aureus was 9.98%; with Escherichia coli, 6.38%.

Consider `COc1cc(Br)c(C=O)cc1OC`, for which the Inhibition was 28.77% in the test on Staphylococcus aureus and 5% in the test with Escherichia coli.

On to `CC1CN(C)c2c(C#N)c(-c3ccccc3)c(C#N)c(=N)n21` (stereo unspecified), for which the Inhibition in the test with Staphylococcus aureus is 26.27%; in the test on Escherichia coli, -6.63%.

For the molecule `C#CCN(C)c1nc(Sc2ccccc2)c(C#N)c(-c2ccccc2)c1C#N`, the Inhibition in the test with Staphylococcus aureus is given as 6.49%; in the test on Escherichia coli, 1.09%.

On to `O=Cc1cc2ccccc2nc1Cl`, for which the values for the Inhibition in the test with Staphylococcus aureus and with Escherichia coli were 19.39% and 16.87%, respectively.

Turning to `CCOC(=O)c1cc(C#N)c(N)nc1C`, the results for the Inhibition in the test on Staphylococcus aureus and with Escherichia coli were 8.2% and -11.35%, respectively.

`COc1cc(C2c3ccc4ccccc4c3Oc3nc4c(c(N)c32)CCCC4)ccc1O.Cl` (stereo unspecified): the Inhibition is -4.49% with Staphylococcus aureus and -1.18% with Escherichia coli.

`c1ccc(COc2ccc3[nH]ccc3c2)cc1`: the results for the Inhibition in the test on Staphylococcus aureus and in the test with Escherichia coli were 4.67% and 3.23%, respectively.

Take `O=c1oc2cc(O)ccc2cc1-c1ccccc1`: the Inhibition with Staphylococcus aureus was found to be 10.2%; with Escherichia coli it was 2.31%.

Take `CCCCNNC(=O)c1cc2ccccc2[nH]1`: the Inhibition with Staphylococcus aureus is given as 0.71%; in the test with Escherichia coli, -2.05%.

Turning to `C#CCNc1nc(OC)c(C#N)c(-c2ccccc2)c1C#N`, the Inhibition in the test with Staphylococcus aureus is 49.28%; in the test with Escherichia coli it was -4%.

In the case of `N#CC1(Br)C(=NBr)Oc2ccc3ccccc3c2C1c1ccccc1[N+](=O)[O-]` (stereo unspecified), the Inhibition in the test on Staphylococcus aureus was 23.03%; in the test with Escherichia coli, -25.63%.

Turning to `N#Cc1cc2c(N)c3c(nc2nc1Cl)CCCC3`, the Inhibition is 35.71% with Staphylococcus aureus and -0.19% in the test with Escherichia coli.

As to `Cl.NC1(C(=O)O)CC1c1cccc(Cl)c1` (stereo unspecified), the values for the Inhibition in the test with Staphylococcus aureus and with Escherichia coli were 12.59% and 12.02%, respectively.

On to `N#Cc1cc(C#N)c(NCCCCC2CCN(Cc3ccccc3)CC2)nc1N`, for which the figures for the Inhibition in the test on Staphylococcus aureus and with Escherichia coli were 36.38% and -9.24%, respectively.

Take `C#CCN(Cc1ccccc1)c1nc(N)c(C#N)c(-c2ccccc2)c1C#N`: the Inhibition in the test on Staphylococcus aureus is reported as 11.64%; in the test on Escherichia coli, -2.54%.

With `N#CC1=C(N)Oc2ccc3ccccc3c2C1c1ccccc1[N+](=O)[O-]` (stereo unspecified), the Inhibition in the test on Staphylococcus aureus is given as 40.78%; in the test on Escherichia coli, -6.45%.

As to `Nc1c2c(nc3c1C(c1ccccc1)c1ccc4ccccc4c1O3)CCCC2` (stereo unspecified), the Inhibition is 23.6% in the test on Staphylococcus aureus and -5.04% in the test with Escherichia coli.

Turning to `O=C(NN=Cc1c[nH]c2ccccc12)c1cccc2ccccc12`, the results for the Inhibition in the test with Staphylococcus aureus and with Escherichia coli were 15.12% and 10.09%, respectively.

Take `CC1=C(CO)C(c2ccc(C#N)cc2)C(C#N)=C(N)O1` (stereo unspecified): the Inhibition came to 9.52% in the test on Staphylococcus aureus and 17.18% in the test on Escherichia coli.

For the molecule `C#CCNc1ncccn1`, the Inhibition in the test on Staphylococcus aureus is 40.44%; in the test with Escherichia coli, -0.02%.

Take `O=C1SC(SCc2ccccc2)=NC1=Cc1ccccc1`: the Inhibition in the test on Staphylococcus aureus is on record as 6.82%; in the test with Escherichia coli, 1.82%.

On to `C#CCN(C)Cc1cc2cc(OCCCCC3CCN(Cc4ccccc4)CC3)ccc2n1C`, for which the Inhibition in the test on Staphylococcus aureus is recorded as 38.42%; with Escherichia coli, -8.55%.

`CC#CCN(Cc1ccccc1)c1nc(N)c(C#N)cc1C#N`: the Inhibition in the test with Staphylococcus aureus is given as 14.89%; with Escherichia coli, -4.77%.

Regarding `O=C(O)C(=Cc1ccccc1)NC(=O)c1ccccc1`, the Inhibition in the test on Staphylococcus aureus is given as 14.72%; with Escherichia coli, 9.37%.

Consider `COc1ccc(C2c3ccc4ccccc4c3Oc3nc4c(c(N)c32)CCCC4)c(OC)c1` (stereo unspecified), for which the Inhibition in the test on Staphylococcus aureus was -6.11%; with Escherichia coli, -4.44%.

With `Cc1nc(Nc2ccccc2)c2cnn(-c3ccccc3)c2n1`, the Inhibition worked out at 6.87% with Staphylococcus aureus and 6.44% with Escherichia coli.

In the case of `COc1ccccc1C1c2ccc3ccccc3c2Oc2nc3c(c(N)c21)CCCC3` (stereo unspecified), the Inhibition with Staphylococcus aureus is 0.62%; with Escherichia coli, 3.02%.

`CN(C)c1nc(N)c(C#N)cc1C#N.Cl`: the Inhibition in the test on Staphylococcus aureus (32 ug/mL) is -10.37% and 5.36%; in the test on Escherichia coli (32 ug/mL), -3.96% and -19.68%.

With `CCCC(=O)NCc1c(-c2ccc(Cl)cc2)nc2ccccn12`, the Inhibition in the test on Staphylococcus aureus was 11.89%; with Escherichia coli, 8.99%.

Consider `COc1ccc2cc(C3C(C(C)=O)=C(C)Oc4nc5c(c(N)c43)CCCCC5)c(Cl)nc2c1` (stereo unspecified), for which the Inhibition with Staphylococcus aureus is 26.1%; in the test with Escherichia coli, 15.71%.

Consider `C#CCN(C)c1nc(NCC2CCN(Cc3ccccc3)CC2)c(C#N)c(-c2ccccc2)c1C#N.Cl`, for which the Inhibition in the test on Staphylococcus aureus is on record as 36.49%; in the test on Escherichia coli, -7.12%.

As for `N#Cc1cc(Br)cc(Br)c1N`, the Inhibition in the test on Staphylococcus aureus came to 3.71%; in the test on Escherichia coli, 14.62%.

As for `Cl.Nc1c2c(nc3c1C(c1ccccc1)c1c(ccc4ccccc14)O3)CCCC2` (stereo unspecified), the Inhibition is recorded as 8.92% in the test with Staphylococcus aureus and 12.69% with Escherichia coli.

In the case of `COc1ccc2c(c1)cc(CN(C)C)n2C`, the Inhibition is -0.93% in the test on Staphylococcus aureus and -1.4% in the test with Escherichia coli.

What is called Inhibition is the relative decrease from the control value, in per cent.

Values taken from ChEMBL document CHEMBL4513135, “CO-ADD screening of IQOG CSIS (Spain) compounds”.
